Results: PubChem BioAssay (NCI)
“And” between values parts separate entries of the source, which are not always exact repeats. Equal values may be shown once. The panel holds about 83,000 compounds, 20% with a hit somewhere; the sample as a whole holds those more often.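 Growth was measured after 48 h exposure to one concentration of compound in 96-well plates. Values under 10 count as active.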 The source made the active and inactive calls.

What follows are compounds tested on T-47D breast (assay: NCI-60 one-dose screen, 48 h (100 = growth as untreated, 0 = no growth, -100 = all killed)). Settings: 0.0025 µM.
Protocol: Growth inhibition of the T-47D human tumor cell line is measured as a screen for anti-cancer activity. Cells are grown in 96 well plates and exposed to the test compound for 48 hours. Compounds are tested at a single concentration, which is 10^-5 M for most compounds. The reported endpoint is percent growth (GI% or GIPRCNT), where numbers from 0 - 100% represent growth inhibition, and numbers from -100% - 0 represent cell death. For example, a value of 40 represents 60% growth inhibition. A value of 0 means no net growth occurred over the course of the experiment. A value of -40 indicates 40% of cells at the beginning of the experiment died by the end of the experiment. A value of -100 means all cells are dead at the end of the experiment.
NCI-60 Human Tumor Cell Lines Screen was performed using the standard one-dose NCI protocol, which is described in more detail at https://dtp.cancer.gov/discovery_development/nci-60/default.htm.
Compounds with GIPRCNT values below 10 were considered active. Activity score was based on GIPRCNT using the following formula: […]
Score is 0 for GIPRCNT values of 100 or above, 50 for GIPRCNT values of 0, and 100 for GIPRCNT values of -100.
With COc1cccc2c1C(=O)c1c(O)c3c(c(O)c1C2=O)C[C@@](O)(C(=O)CO)C[C@@H]3OC1CC(N)C(O)C(C)O1 (stereo partly specified) the growth was 90.7% (inactive).

Same assay, conditions: 1 µM
COc1cccc2c1C(=O)c1c(O)c3c(c(O)c1C2=O)C[C@@](O)(C(=O)CO)C[C@@H]3OC1CC(N)C(O)C(C)O1 (stereo partly specified) was tested, and the growth was 13.2% (inactive).

Same assay, conditions: 2.5 µM
COc1cccc2c1C(=O)c1c(O)c3c(c(O)c1C2=O)C[C@@](O)(C(=O)CO)C[C@@H]3OC1CC(N)C(O)C(C)O1 (stereo partly specified) was tested, and the growth was 39.5% (inactive).

Same assay, conditions: 10 µM
C[n+]1c2cc(N)ccc2cc2ccc(N)cc21 was tested, and the growth was -14.1% (active) and -9.22% (active) and -15% (active).
With COc1cccc2c1C(=O)c1c(O)c3c(c(O)c1C2=O)C[C@@](O)(C(=O)CO)C[C@@H]3OC1CC(N)C(O)C(C)O1 (stereo partly specified) the growth was -11.3% (active).
CCCC1CCC(=C2C(=O)CCC2=O)O1 (stereo unspecified) was tested, and the growth was 87.8% (inactive) and 110% (inactive).
For NNc1c2ccccc2nc2ccccc12, the growth was 74.6% (inactive).
For NNc1ccc2ccccc2c1, the growth was 70.2% (inactive) and 98.5% (inactive).
In the case of CC(C)(C)CC(C)(C)c1ccc(OCCO)cc1, the growth is reported as 105% (inactive).
For CCN(CC)c1ccc(NC(C(=O)c2ccccc2)c2ccccc2)cc1 (stereo unspecified), the growth was 8.44% (active).
O=C(C(=Cc1ccccc1)C(=O)c1ccccc1)c1ccccc1 was tested, and the growth was 65.5% (inactive) and 74.7% (inactive).
In the case of CC[N+](CC)=c1ccc2nc3c(cc(N)c4ccccc43)oc-2c1, the growth is reported as -44% (active).
In the case of CCC(C)(C)c1cc(O)c(C(C)(C)CC)cc1O, the growth is reported as 60.3% (inactive).
For NC(=O)SCC(=O)NNc1ccccc1, the growth was 73.5% (inactive).
For Nc1ccc2cc3ccc(N)cc3nc2c1, the growth was 102% (inactive) and 2.81% (active).
With Cc1nc(N=C(N)N)nc2ccc3ccccc3c12 the growth was -10.6% (active).
With N=S(c1ccccc1[N+](=O)[O-])c1ccccc1[N+](=O)[O-] the growth was -2.34% (active).
For OC(CN1CCCC2CCCCC21)c1cc2ccccc2c2ccccc12 (stereo unspecified), the growth was 14.9% (inactive).
Cc1cc(NS(=O)(=O)c2ccc(N=Nc3cc(N=Nc4ccc(S(=O)(=O)Nc5cc(C)nc(C)n5)cc4)c4c(NC(=O)C(Cl)Cl)cccc4c3OC(=O)C(Cl)Cl)cc2)nc(C)n1 (tested in a mixture with another compound) was tested, and the growth was 101% (inactive) and 87.1% (inactive).
For OCC1OC(n2cnc3c(=S)nc[nH]c32)C(O)C1O (stereo unspecified), the growth was 100% (inactive) and 57.7% (inactive).
In the case of CCO/C=C1\SC(=S)N(c2cccc(O)c2)C1=O, the growth is reported as 87.4% (inactive).
With CN(C)C(=S)SC(=S)N(C)C the growth was 67% (inactive) and 96.3% (inactive).
CC1=CC(C)=Nc2ccc(Cl)cc2N1 was tested, and the growth was 102% (inactive).
With CCCCCCCCCCCCCCCCCCOCC(COP(=O)([O-])OCC[N+](C)(C)C)OC (stereo unspecified) the growth was 88% (inactive).
For COc1c(O)cc2oc3cc(O)c(CC=C(C)C)c(O)c3c(=O)c2c1CC=C(C)C, the growth was 48% (inactive).
In the case of Clc1ccc(/C=C/c2ccccn2)c(Cl)c1, the growth is reported as 47.5% (inactive).
For Cc1cc(O)c(C(C)C)cc1Cl, the growth was 98.8% (inactive).
With CCCCCC(C)c1ccc(O)c(C)c1 (stereo unspecified) the growth was 101% (inactive).
In the case of O=C(O)COc1ccc(OCC(=O)O)cc1, the growth is reported as 5.61% (active).
For CC(=O)Nc1cc(C)ccc1C, the growth was 107% (inactive).
In the case of Oc1ccc(N=Nc2ccccn2)c(O)c1, the growth is reported as 37.3% (inactive).
For O=C(Nc1ccc(C(=O)O)c(O)c1)c1ccccc1, the growth was 101% (inactive) and 104% (inactive).
CCN1/C(=C/C=C/C=C/c2sc3ccccc3[n+]2CC)Sc2ccccc21 was tested, and the growth was -32.2% (active).
In the case of CCCCCCCCCCCCSC(=NC)NC, the growth is reported as -7.65% (active) and 49.6% (inactive).
With Nc1nc(=S)c2ncn(C3OC(CO)C(O)C3O)c2[nH]1 (stereo unspecified) the growth was 121% (inactive) and 35.2% (inactive).
In the case of O=C(/C=C/c1cccnc1)c1ccccc1, the growth is reported as 86.5% (inactive).
For OCC(O)C(O)C(O)C(/C=N/Nc1ccccc1)=N/Nc1ccccc1 (stereo unspecified), the growth was 57.9% (inactive).
With O=[N+]([O-])C1=C(c2ccccc2)SC=C(c2ccccc2)S1 the growth was 51.9% (inactive).
O=C1NC(=O)c2cc([N+](=O)[O-])ccc21 was tested, and the growth was 103% (inactive).
O=c1ccn(C2CC(O)C(COC(c3ccccc3)(c3ccccc3)c3ccccc3)O2)c(=O)[nH]1 (stereo unspecified) was tested, and the growth was 84.7% (inactive).

Same assay, conditions: 100 µM
For O=c1ccn(C2CC(O)C(COC(c3ccccc3)(c3ccccc3)c3ccccc3)O2)c(=O)[nH]1 (stereo unspecified), the growth was 25.7% (inactive).
